High-throughput results as filed in PubChem BioAssay.
HT1080 IDH1KD tx: HT-1080 IDH1 knockdown cell toxicity (counter line) | AID 686971 | HT-1080 IDH1 knockdown viability, ATP luminescence, 48 h | 360,000 compounds, 2% hits | Potency, µM (top dose mostly 46.1 µM), inactives show at the highest dose activity, negative = toxicity, hits mostly cytotoxic;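 further: potency means the concentration at half of the fitted maximal effect; 0% = DMSO wells and -100% = cell-free medium wells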
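% activity derives from luminescence (CellTiter-Glo), normalised to DMSO and no-cell wells. HT-1080-IDH1KD cells, 750/well, had 48 h compound exposure at 37 °C.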
TDP1 cell noCPT: qHTS for Inhibitors of human tyrosyl-DNA phosphodiesterase 1 (TDP1): qHTS in cells in absence of CPT; DT40 Tdp1-/- hTDP1 cells, no CPT, ATP luminescence, 48 h; AID 686978, 2013; 420,000 compounds, 15% hits; Potency, µM (series often up to 46.2 µM), for inactives: at the highest dose activity change, negative = growth inhibition, usual class: inhibitors; further: potency means the concentration at half of the fitted maximal effect; nearly all actives have a fitted effect of over 55% in size
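A cellular qHTS used chicken DT40 cells lacking endogenous Tdp1 but carrying stably transfected human TDP1. Compounds were applied without camptothecin, and cell growth kinetics were judged by ATP-dependent luminescence after ≥48 hr.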
IL1B secr inh: inflammasome signaling inhibition, IL-1 beta readout. activity change, % at 57.5 µM. THP-1 LPS/ATP IL-1B secretion, AlphaLISA, 16 h; stronger effect = lower value. 360,000 compounds, 4.7% hits; in the data active means activity change below about -50%; inconclusive means mostly about -30% to -49%
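Secreted IL-1B measured by AlphaLISA bead assay after 16 h compound exposure of THP-1 cells; compounds (final up to 57.5 uM) added 1 h before LPS (250 ng/mL) and ATP (1.25 mM) stimulation; lower signal means less secretion.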
HT1080NT lethal: kills 2HG-producing HT-1080-NT fibrosarcoma cells. HT-1080-NT fibrosarcoma viability, CellTiter-Glo ATP luminescence, 48 h. Potency, µM (top dose mostly 46.1 µM), for inactives: at the highest dose activity, negative = less viability, hits mostly cytotoxic. 360,000 compounds, 1.6% hits. AID 686970;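 further: NT is the 2HG producing partner of a matched IDH1 knockdown line; potency means the concentration at half of the fitted maximal effect; 0% = DMSO-treated cells and -100% = media-only wells without cells; nearly all actives have a fitted effect of over 55% in size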
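Luminescent CellTiter-Glo readout after 48 hours of compound exposure at 37 degrees C defined viability of HT-1080-NT cells. Activity was normalized to DMSO wells and cell-free media wells; concentration-response curves were fitted and assigned curve classes.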
TDP1 cell CPT: growth inhibition of DT40 Tdp1-/-;hTDP1 cells with camptothecin (screen for TDP1 inhibitors) | chicken DT40 Tdp1-/-;hTDP1 cells + 20 nM CPT, ATP luminescence, 48 h | AID 686979 | Potency, µM (doses to about 46.2 µM), for the others: top-dose activity change, negative = growth inhibition, hits mostly inhibitors | 420,000 compounds, 12% hits; further: potency means the concentration at half of the fitted maximal effect; nearly all actives have a fitted effect of over 55% in size
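Cell growth measured by CellTiter-Glo luminescence after a minimum 48 h, 37 C compound exposure with 20 nM CPT in Tdp1-knockout DT40 cells stably expressing hTDP1, seeded 400/well; qHTS titration format.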
ALOX12 inh: blocks human arachidonate 12S-lipoxygenase | P18054 | purified 12hLO, xylenol orange hydroperoxide absorbance | Potency, µM (top dose mostly 108 µM), for the others: at the top dose activity change, negative = inhibition, hits mostly inhibitors | 580,000 compounds, 1.1% hits; further: potency means the concentration at half of the fitted maximal effect
Target sequence (P18054 whole entry, looked up): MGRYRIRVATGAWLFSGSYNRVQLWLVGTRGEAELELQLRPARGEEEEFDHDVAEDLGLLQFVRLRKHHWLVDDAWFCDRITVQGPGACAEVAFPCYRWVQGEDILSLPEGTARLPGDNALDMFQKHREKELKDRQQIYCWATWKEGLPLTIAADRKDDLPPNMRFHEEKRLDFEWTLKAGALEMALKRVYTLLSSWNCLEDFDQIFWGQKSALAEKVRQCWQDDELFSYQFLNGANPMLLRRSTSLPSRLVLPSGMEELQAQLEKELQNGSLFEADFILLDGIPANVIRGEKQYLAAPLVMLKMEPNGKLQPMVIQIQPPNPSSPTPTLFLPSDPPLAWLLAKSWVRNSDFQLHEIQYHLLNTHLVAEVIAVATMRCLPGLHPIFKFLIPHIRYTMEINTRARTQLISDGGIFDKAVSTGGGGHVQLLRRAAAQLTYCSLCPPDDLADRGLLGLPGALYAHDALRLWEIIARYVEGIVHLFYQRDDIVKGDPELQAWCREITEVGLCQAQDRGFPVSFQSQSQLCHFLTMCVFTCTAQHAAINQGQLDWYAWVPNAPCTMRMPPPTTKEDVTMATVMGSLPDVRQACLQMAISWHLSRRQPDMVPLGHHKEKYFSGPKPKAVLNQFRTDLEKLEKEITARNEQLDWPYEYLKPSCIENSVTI
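Purified human 12hLO (150 nM final) in 25 mM Hepes, 0.01% Triton X-100, pH 7.0 was preincubated 15 min at room temperature with compound. Then 40 uM arachidonic acid was added, 30 min. Hydroperoxide was read by Fe-XO absorbance ratio 573/405 nm.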
* = called active by the depositor; ? = inconclusive; . = no result given; [ ] = remark or other dose. The full list was thinned out, with hits kept by preference. Unless noted, the call rests on the fitted dose curve; in most records, active means well fitted curve in the direction sought with a large enough effect; inconclusive means small, poorly fitted or top-dose-only effect, or another doubt; inactive means no such curve, though single readings can be large; an effect the other way counts as inactive or inconclusive. Unless noted, on the % scale 0 is the no-effect control and ±100 the full control effect.

SMILES	HT1080 IDH1KD tx	TDP1 cell noCPT	IL1B secr inh	HT1080NT lethal	TDP1 cell CPT	ALOX12 inh
O=C1N(C2CCN(S(=O)(=O)c3ccccc3)CC2)C(c2ccncc2)C12CCCCC2 (stereo unspecified)	.	.	.	.	.	3.4%
Cc1ccc2cc(C(=O)NCC3CCS(=O)(=O)C3)[nH]c2c1 (stereo unspecified)	.	.	.	.	.	11.8%
COCc1noc([C@@H]2CC(F)(F)CN2C(=O)Cc2ccc(F)cc2)n1	.	.	.	.	.	51.0%
COc1ccc(Cn2ccc3nc(C)c(C(=O)N4CCN(c5ccccc5)CC4)cc3c2=O)cc1	.	-6.7%	.	.	2.9%	11.1%
Nc1ccc(C(c2ccc(N)cc2)c2ccc(O)cc2)cc1	.	.	.	.	.	7.8%
COc1ccccc1CCNC(=O)C(=O)NCC(c1cccs1)S(=O)(=O)c1ccc(C)cc1 (stereo unspecified)	.	20.6µM*	.	.	14.6µM*	-24.4%
c1ccc(-c2cc3nc(NCc4cccs4)ccn3n2)cc1	?	?	14.6	?	-105.0%	-20.7%
COc1cccc(OCc2cc(C(=O)NCCc3cccc(C)n3)no2)c1	-16.6%	-24.9%	8.6	-0.6%	-6.9%	-13.2%
Cc1cc(N2C3CCC2CC(O)(c2ccc(F)cc2)C3)nc(-c2ccccc2)n1 (stereo unspecified)	-4.0%[9.24 µM]	?	-56.2*	14.1µM*	?	?
O=C(CSc1ncnc2nc[nH]c12)Nc1ccccc1F	.	.	.	.	.	-4.2%
CC1=C(C(=O)N2CCOCC2)CC(CC(=O)NC2CC2)C(=O)N1CCC1=CCCCC1 (stereo unspecified)	6.6%	2.8%	-7.0	8.7%	-3.8%	13.4%
CCOC(=O)c1cn(-c2c(Cl)cccc2Cl)c2cc(Cl)c([N+](=O)[O-])cc2c1=O	?	16.4µM*	-54.4*	?	?	-13.7%
COc1ccc(NC(=O)[C@@H]2COCC(=O)N2Cc2ccc(OC)c(OC)c2)cc1Cl	.	.	.	.	.	21.2%
CC(=O)c1c(C)[nH]c(C(=O)CSc2nnc(-c3ccco3)o2)c1C	-3.7%	14.6µM*	-23.3	-0.9%	?	4.4%
CC[C@@H]1C(c2cccc(Cl)c2)=NN(c2ccc(Br)cc2)[C@H]1C(=O)N1CCOC1=O	?	?	-66.1*	?	?	.
CNC(=O)[C@@H]1C[C@@H](O)CN1C1CCN(C(=O)Cc2cccc(C)c2)CC1	.	.	.	.	.	3.5%
Cc1ccc(NC(=O)CC2SC3=NCCN3C2=O)cc1 (stereo unspecified)	1.4%	?	5.9	12.5%	?	-16.9%
COC(=O)[C@@]1(Cc2ccccc2)[C@H]2C(=O)N(C)C(=O)[C@H]2[C@H]2CN=C(SCc3ccc(C)cc3)N21	5.8%	16.4µM*	-8.1	2.5%	18.4µM*	-31.2%
C#CCOC(=O)Nc1cccn(Cc2c(Cl)cccc2Cl)c1=O	?	10.3µM*	?	?	20.6µM*	-12.5%
O=C(c1ccccc1)c1cc([N+](=O)[O-])ccc1N1CCOCC1	0.731µM*	0.82µM*	31.4	1.03µM*	0.731µM*	-14.3%
COc1ccc(NC(=O)c2c(NC(=O)CNCc3ccco3)sc3c2CCC3)cc1	3.7%	-18.7%	-0.1	1.9%	-16.6%	70.1%
COc1ccc(NS(=O)(=O)c2cccc(C(=O)N/N=C/c3cn(-c4ccccc4)nc3-c3ccc(OC)cc3)c2)cc1	18.7%	-21.3%	-8.9	17.8%	?	-1.2%
CN1CCN(C2=Cc3ccccc3Sc3cc(F)ccc32)CC1	?	22.4µM*	?	15.8µM*	?	?
CC(=O)N1c2c(cc(Br)cc2S(=O)(=O)N2CCN(c3cc(C)ccc3C)CC2)CC1C (stereo unspecified)	.	14.6µM*	.	.	16.4µM*	-6.9%
O=C(CSc1cn(CC(=O)N2CCCCC2)c2ccccc12)Nc1ccccc1F	.	?	.	.	?	-0.8%
SMILES	HT1080 IDH1KD tx	TDP1 cell noCPT	IL1B secr inh	HT1080NT lethal	TDP1 cell CPT	ALOX12 inh
COc1ccc(Br)c(C(=O)Nc2cccc(S(=O)(=O)N3CCOCC3)c2)c1	0.0%	?	13.5	-1.6%	8.1%	8.1%
CCOC(=O)N1CCN(Cc2nc3cc(NC(=O)CC)ccc3n2C(C)C)CC1	.	0.731µM*	.	.	0.92µM*	-1.1%
COc1ccc(/C=N/OC(=O)Nc2ccccc2)cc1[N+](=O)[O-]	5.6%	-17.2%	-23.0	1.1%	4.2%	-26.3%
C[S+](C)/N=C(\[O-])c1cccc(F)c1	.	.	.	.	.	40.2%
COc1ccc(NC(=O)c2sc3nc(N4CCOCC4)c4c(c3c2N)CCCC4)cc1	15.2%	-21.0%	-3.9	22.1%	4.7%	?
CC(=O)c1c(C)nn(CC(O)COc2ccc3c(c2)CCC3)c1C (stereo unspecified)	-12.7%	15.8µM*	?	?	?	1.5%[57.4 µM]
NC(=O)c1ccccc1OCC(=O)c1ccc(Cl)cc1	-1.2%	?	-57.3*	-1.1%	-31.7%	-4.8%
O=C(CCC[C@@H]1[C@H]2CCCN3CCC[C@@H](CN1Cc1cccnc1)[C@@H]23)Nc1ccncc1	.	.	.	.	.	39.3%
CCc1ccc2c(CN3C(=O)C(=O)N(C4CCCC4)C3=O)cc(=O)oc2c1	.	.	.	.	.	-27.7%
Cc1ccc(S(=O)(=O)Nc2ccc(-c3csc(-c4ccccc4)n3)cc2)cc1	-16.2%	?	-97.2*	-12.1%	?	?
Cc1cccc(NC(=O)COC(=O)C(NC(=O)c2cccc(S(=O)(=O)N3CCOCC3)c2)C(C)C)c1 (stereo unspecified)	6.0%	-5.0%	16.3	0.4%	-11.5%	-25.7%
